Results published in PubChem BioAssay (EPA / NIEHS).
Inconclusive results are not listed. The source made the active and inactive calls. The calls were made as follows: active = hit-call score of the fitted dose curve at least 0.9, where 1 is the maximum; inconclusive = response in the unintended direction; inactive = score below 0.9.

Read-out: organic anion transporter (SLCO1B1), SLCO1B1 (gene 10599)
Test: CLD_SLCO1B1_48hr: CellzDirect (CLD) Gene Expression Assay for organic anion transporter (SLCO1B1) at 48 hours (AID 2283707)
Description: CLD_48hr is a cell-based, multiplexed-readout assay that uses hepatocyte, a human liver primary cell, with measurements taken at 48 hours after chemical dosing in a 96-well plate.CLD_SLCO1B1_48hr is one of 16 assay component(s) measured or calculated from the CLD_48hr assay. It is designed to make measurements of mRNA induction, a form of inducible reporter, as detected with chemiluminescence signals by Quantitative Nuclease Protection Assay (qNPA) technology.Data from the assay component CLD_SLCO1B1_48hr was analyzed at the endpoint, CLD_SLCO1B1_48hr, in the positive analysis fitting direction relative to DMSO as the negative control and baseline of activity. Using a type of inducible reporter, gain-of-signal activity can be used to understand changes in the reporter gene as they relate to the gene SLCO1B1. Furthermore, this assay endpoint can be referred to as a primary readout. To generalize the intended target to other relatable targets, this assay endpoint is annotated to the transporter intended target family, where subfamily is organic anion transporter.
Human hepatocyte cultures were treated daily for two consecutive days with fresh dosing solutions containing appropriate concentrations of the 320 ToxCast chemicals (chemical identities were blinded to CellzDirect and other ToxCast collaborators), vehicle control (0.2% DMSO), and positive control inducers as summarized in Table 1. Due to the large number of treatment groups and chemicals examined, the ToxCast chemicals were divided into two groups (spanning two independent cultures of hepatocytes from separate donor preparations (Hu778: ToxCast plates 1 and 2; Hu776: ToxCast plates 3 and 4). Each preparation of human hepatocyte cultures was treated with respective vehicle control, medium only control, set of six positive controls/reference chemicals for the five hepatic receptor pathways, and a subset of eight of the ToxCast chemicals (indoxacarb, pyrithiobac-sodium, norflurazon, cyhalofop-butyl, methomyl, thiram, acetochlor, and propiconazole). These replicate data, coupled with internal replicates designed within the blinded ToxCast chemical library, provided additional data to evaluate interindividual differences between hepatocyte preparations and their potential impact on chemical profiles.Cell morphology and integrity were evaluated using phase-contrast microscopy as an indicator of hepatocyte cell health (Tyson & Green, 1987). Cultures for each treatment group (i.e., media, vehicle [0.2% DMSO], positive control inducers [multiple concentrations], and the ToxCast chemicals [multiple concentrations]) were observed and cell morphology was assessed relative to vehicle control cultures at each harvest time point (0, 6, 24, or 48 h). […] Images were evaluated at the conclusion of the study to assess changes in cell integrity and account for the effects of chemical exposure on uncharacteristic changes in concentration-dependent gene expression profiles. The results from these determinations of apparent cytotoxicity were annotated (yes/no) alongside the corresponding qNPA data for reference.At the conclusion of each treatment period, hepatocyte cultures (96-well) were washed with 1 volume of HBSS, lysed by addition of 25 ul ArrayPlate lysis buffer (HTG, Tucson, AZ), and 70 ul/well of Denaturation Oil, denatured by incubation at 95C for 10 min, and frozen at approximately -70C until analysis by nuclease protection assay (qNPA) (Roberts et al., 2007). For qNPA analysis, cell lysates were thawed at 50C for approximately 30 min, qNPA probes were added, and samples were incubated at 95C for 10 min to begin the detection process by denaturing the target RNA, dissociating the duplexes and secondary structure hybridization. At the conclusion of the hybridization period, S1 nuclease reagent was added to each sample to digest all nonprotected nucleotides at 50C for 60-90 min. […]

Question: Which outcome does the source give for `COC(=O)c1cccc(C)c1S(=O)(=O)NC(=O)Nc1nc(OCC(F)(F)F)nc(N(C)C)n1` here?
Answer: inactive

Question: Which outcome does the source give for `CCCCOC(=O)C(C)Oc1ccc(Oc2ccc(C(F)(F)F)cn2)cc1` (stereo not drawn) here?
Answer: inactive

Question: Which outcome does the source give for `OB(O)O` here?
Answer: inactive

Question: How did the outcome turn out when `CCSC(=O)N(CC(C)C)CC(C)C` was run?
Answer: inactive

Question: How did the outcome turn out when `COc1c(Cl)ccc(Cl)c1C(=O)O` was run?
Answer: inactive

Question: With `CC(C)(c1ccc(O)cc1)c1ccc(O)cc1` as the compound, how does the outcome read?
Answer: inactive

Question: For `COCCO`, which outcome is on record?
Answer: inactive

Question: With `C#CCOC(=O)[C@@H](C)Oc1ccc(Oc2ncc(Cl)cc2F)cc1` as the compound, how does the outcome read?
Answer: inactive

Question: `CCCOC(=O)NCCCN(C)C` was tested. Which outcome did it give?
Answer: inactive

Question: `CSC(=O)c1cccc2nnsc12` was tested. Which outcome did it give?
Answer: inactive

Question: For `CCCN(CCC)C(=O)SCC`, which outcome is on record?
Answer: inactive

Question: With `CCOC(=O)C(C)Oc1ccc(Oc2cnc3cc(Cl)ccc3n2)cc1` (stereo not drawn) as the compound, how does the outcome read?
Answer: inactive

Question: `CCCCC(CC)COC(=O)c1ccccc1C(=O)O` (stereo not drawn) was tested. Which outcome did it give?
Answer: inactive

Question: How did the outcome turn out when `CCC(O)=C1C(=O)CC(C(=O)O)CC1=O` (stereo not drawn) was run?
Answer: inactive

Question: With `CCOC(=O)[C@H](C)Oc1ccc(Oc2nc3ccc(Cl)cc3o2)cc1` as the compound, how does the outcome read?
Answer: inactive

Question: For `CCOC(=O)NCCOc1ccc(Oc2ccccc2)cc1`, which outcome is on record?
Answer: inactive

Question: Which outcome does the source give for `CCCOC(=O)c1ccc(C(=O)OCCC)nc1` here?
Answer: inactive

Question: How did the outcome turn out when `CCC(C)OC(=O)N1CCCCC1CCO` (stereo not drawn) was run?
Answer: inactive

Question: Which outcome does the source give for `c1ccc(Nc2ccccc2)cc1` here?
Answer: inactive

Question: For `CCNc1nc(N)nc(Cl)n1`, which outcome is on record?
Answer: inactive

Question: Which outcome does the source give for `CCCCOC(=O)[C@@H](C)Oc1ccc(Oc2ccc(C(F)(F)F)cn2)cc1` here?
Answer: inactive

Question: For `COC(=O)c1ccccc1S(=O)(=O)NC(=O)Nc1nc(OC(F)F)cc(OC(F)F)n1`, which outcome is on record?
Answer: inactive

Question: Which outcome does the source give for `COC(=O)CSc1cc(N=c2sc(=O)n3n2CCCC3)c(F)cc1Cl` here?
Answer: inactive
